# Assay results: ChEMBL document CHEMBL3988442, “University of Dundee, Small-Polar-MMV Screening Library” (2021)
# In all, about 69,000 compounds went through this assay and about 1,000 (1.4%) showed an effect of 50% or more. Only a selection was taken, and strong results are over-represented in it overall.
# System: Leishmania donovani
# Test: Leishmania intramacrophage assay
# Type: functional, organism-based
# Set-up: scale not given: in the data most compounds retested in dose-response had high values
smiles,measurement,setting,value
Cc1ccc(CN2CCCn3nnc(COCC4CC4)c3C2)s1.O=C(O)C(F)(F)F,Percent Effect,"30 µM, 30.03 µM",16.69%
O=C(O)C(F)(F)F.c1csc(CN2CCCn3cnc(COCC4CC4)c3C2)n1,Percent Effect,"30.3 µM, […]",26.9%
Cc1ccc(CN2Cc3nnn(C)c3C(COCCN(C)C)C2)s1.O=C(O)C(F)(F)F.O=C(O)C(F)(F)F (centres undefined),Percent Effect,"30 µM, 30.03 µM",25.22%
O=C(O)C(F)(F)F.c1csc(CN2CCCn3nnc(COCC4CC4)c3C2)n1,Percent Effect,"30.3 µM, […]",52.28%
Cc1ccc(CN2CCCn3nnc(COCCN(C)C)c3C2)s1.O=C(O)C(F)(F)F.O=C(O)C(F)(F)F,Percent Effect,"30.3 µM, […]",66.44%
Cc1ccc(CN2CCc3c(COCC4CC4)nn(C)c3C2)s1.O=C(O)C(F)(F)F,Percent Effect,"30.3 µM, […]",25.61%
O=C(O)C(F)(F)F.c1cnc(NCc2nnn3c2CN(Cc2ccco2)CCC3)nc1,Percent Effect,"30.3 µM, […]",-8.13%
COCc1nn(C(C)C)c2c1CCN(Cc1ccc(C)s1)C2.O=C(O)C(F)(F)F,Percent Effect,"30 µM, 30.03 µM",26.5%
Fc1ccc(CN2CCCn3nnc(COCC4CC4)c3C2)cc1.O=C(O)C(F)(F)F,Percent Effect,"30.3 µM, […]",-0.08958%
O=C(O)C(F)(F)F.c1ccc(CN2CCCn3nnc(Cn4cccc4)c3C2)nc1,Percent Effect,"30.3 µM, […]",-22.64%
Cc1ccc(CN2CCc3c(COC(C)C)nn(C)c3C2)s1.O=C(O)C(F)(F)F,Percent Effect,"30.3 µM, […]",54.88%
O=C(O)C(F)(F)F.c1ccc(CN2CCCn3nnc(CNc4ncccn4)c3C2)nc1,Percent Effect,"30.3 µM, […]",67.35%
Cc1ccccc1CN1C[C@@H]2CC[C@H](C1)N(CC1CCC1)C2=O,Percent Effect,"30.3 µM, […]",6.524%
COCc1noc(CN2C[C@H](C3CC3)[C@@H](N(C)C)C2)n1,Percent Effect,"30.3 µM, […]",0.8667%
COCCOCCNS(=O)(=O)C1CS(=O)(=O)c2ccccc21 (centres undefined),Percent Effect,"30.3 µM, […]",-2.938%
O=C(Nc1ccc(F)cc1)C1CNCCN1C(=O)CCc1cccnc1 (centres undefined),Percent Effect,"30.3 µM, […]",21.52%
CC1CN(C)CCN1C(=O)c1ccn(-c2ccc(F)cc2)n1 (centres undefined),Percent Effect,30 µM,12.79%
CN(CCN1CCCCCC1)C(=O)c1cc(CN2CCCC(O)C2)on1 (centres undefined),Percent Effect,"30.3 µM, […]",28.93%
COc1cccc2c1OCCCN(Cc1ccc(C(N)=O)c(=O)[nH]1)C2,Percent Effect,"30.3 µM, […]",18.01%
COc1c(CNCc2ccccc2CN2CCOCC2)c(C)nn1C,Percent Effect,"30.3 µM, […]",15.12%
O=C(CN1CCc2cncnc2C1)NC1CCCCNC1=O (centres undefined),Percent Effect,"30.3 µM, […]",3.811%
Cn1cc(CN2C[C@@H]3COC[C@]3(COCC3CC3)C2)cn1.O=C(O)C(F)(F)F,Percent Effect,"30.3 µM, […]",35.55%
Cn1cc(CN2C[C@H]3CCC[C@@]3(COCC3CC3)C2)cn1.O=C(O)C(F)(F)F,Percent Effect,"30.3 µM, […]",55.4%
Cc1nc(COC[C@@]23CCC[C@@H]2CN(Cc2cnn(C)c2)C3)cs1,Percent Effect,"30.3 µM, […]",33.3%
O=C(O)C(F)(F)F.O=C1N(c2ccsc2)CCC12CCCN(CC1CC1)C2 (centres undefined),Percent Effect,"30.3 µM, […]",57%
CN(C)C(=O)CN1CCCC2(CCN(c3ccsc3)C2=O)C1.O=C(O)C(F)(F)F (centres undefined),Percent Effect,"30 µM, 30.03 µM",-2.413%
COCCN1CCCC2(CCN(c3ccsc3)C2=O)C1.O=C(O)C(F)(F)F (centres undefined),Percent Effect,"30.3 µM, […]",-19.62%
Cc1ccoc1C(=O)N1C[C@@H](OCC2CC2)[C@H]2OCCC[C@H]21,Percent Effect,"30.3 µM, […]",18.9%
Cc1nc(NC(=O)C(C)N(C)Cc2cccc(C#N)c2)sc1C (centres undefined),Percent Effect,"30.3 µM, […]",-18.76%
Cc1nc(NC(=O)C(C)N(C)Cc2ccc3c(c2)OCO3)sc1C (centres undefined),Percent Effect,"30.3 µM, […]",11.52%
COc1cccc(CN(C)C(C)C(=O)Nc2nc(C)c(C)s2)c1 (centres undefined),Percent Effect,"30.3 µM, […]",51.15%
CCN(CC)C1CCN(C(=O)NCc2cccc(-n3ccnc3)c2)C1 (centres undefined),Percent Effect,"30.3 µM, […]",23.85%
Cl.O=C(O)C1(Cc2ccc(-c3cccs3)cc2)CCNC1 (centres undefined),Percent Effect,"30.3 µM, […]",44.48%
Cl.O=C(O)C1(Cc2cccc(-c3cccs3)c2)CCCNC1 (centres undefined),Percent Effect,"30.3 µM, […]",29.13%
Cl.O=C(N1CCCC1)C1(Cc2ccc(-c3cccs3)cc2)CCNC1 (centres undefined),Percent Effect,"30.3 µM, […]",86.38%
O=C(NCc1cc[nH]n1)NCC(O)c1ccc(F)cc1F (centres undefined),Percent Effect,"30 µM, 30.03 µM",9.759%
O=C(c1cnccn1)N1CCCC(C2=Nc3ccccc3S(=O)(=O)N2)C1 (centres undefined),Percent Effect,"30.3 µM, […]",-20.53%
O=C1CCC(=O)N1c1nn(Cc2cccc(F)c2)cc1Cl,Percent Effect,"30.3 µM, […]",-1.051%
CC(C)CN1CC(C(=O)NCCNc2ncccn2)CC1=O (centres undefined),Percent Effect,"30.3 µM, […]",7.647%
COCC(=O)N1CCCn2c(CN3CCCC3=O)nnc2C1,Percent Effect,"30.3 µM, […]",51.47%
COCC(=O)N1CCCn2c(CN3CCCC3)nnc2C1,Percent Effect,"30.3 µM, […]",44.76%
COCC(=O)N1CCCn2c(CN3CCCCC3)nnc2C1.O=C(O)C(F)(F)F,Percent Effect,"30 µM, 30.03 µM",-9.377%
CCOc1ccc(C(=O)NS(=O)(=O)c2cncc(Br)c2)cc1OC,Percent Effect,"30 µM, 30.03 µM",20.52%
CCCN(CCOC)c1nc(C)nc2sccc12,Percent Effect,"30.3 µM, […]",19.01%
COCCN(Cc1sccc1C)c1nc(C)nc2sccc12,Percent Effect,"30.3 µM, […]",13.95%
CCOCCN(CCOCC)c1nc(C)nc2sccc12,Percent Effect,"30.3 µM, […]",93.26%
Cc1nnc(SCCNC(=O)Cn2cnc3ccccc3c2=O)s1,Percent Effect,"30.3 µM, […]",15.09%
Cc1cnc(N2CCC3(CCN(Cc4csc(C)n4)C3=O)C2)nc1.O=C(O)C(F)(F)F (centres undefined),Percent Effect,"30.3 µM, […]",19.08%
COc1cc(N2CCC3(CCN(Cc4csc(C)n4)C3=O)C2)ncn1.O=C(O)C(F)(F)F (centres undefined),Percent Effect,"30.3 µM, […]",55.45%
COc1cc(N2CCC3(CCN(Cc4csc(C)n4)C3)CC2)ncn1.O=C(O)C(F)(F)F,Percent Effect,"30.3 µM, […]",30.69%
COCCCn1c(CN2CCSCC2)cnc1S(=O)(=O)C1CCCC1,Percent Effect,"30.3 µM, […]",17.55%
CCc1nc2n(n1)CC(NCC(=O)Nc1ccc(Cl)cn1)CC2 (centres undefined),Percent Effect,"30 µM, 30.03 µM",11.34%
CCOc1ccccc1C(N)CC(C)C (centres undefined),Percent Effect,"30.3 µM, […]",19.23%
CC(C)C[C@H](N)COc1cccc(F)c1Oc1ccccc1,Percent Effect,"30.3 µM, […]",56.67%
CC(CNS(N)(=O)=O)Oc1cccc(Cl)c1 (centres undefined),Percent Effect,"30.3 µM, […]",5.132%
Cc1ccc(Oc2c(F)cccc2OC[C@@H](N)CC(C)C)cc1,Percent Effect,"30.3 µM, […]",95.01%
CC(C)COc1ccccc1C(N)CC(C)C (centres undefined),Percent Effect,"30.3 µM, […]",23.51%
CCCOc1ccccc1C(N)CC(C)C (centres undefined),Percent Effect,"30.3 µM, […]",24.69%
NCc1ccc(Oc2cccc(Cl)c2Cl)cc1,Percent Effect,"30.3 µM, […]",17.28%
CC(C)C[C@H](N)COc1cccc(F)c1Oc1ccc(Cl)cc1,Percent Effect,"30.3 µM, […]",96.61%
CNCc1cc(F)ccc1Oc1ccc(Cl)cc1,Percent Effect,"30.3 µM, […]",-3.595%
COc1ccccc1C(N)CC(C)C (centres undefined),Percent Effect,"30.3 µM, […]",3.977%
CC(CNS(C)(=O)=O)Oc1cccc(Cl)c1 (centres undefined),Percent Effect,"30.3 µM, […]",6.182%
CC(C)C[C@H](N)COc1cccc(F)c1Oc1cccc(Cl)c1,Percent Effect,"30.3 µM, […]",98.08%
